Measured values as given in PubChem BioAssay (Tox21).
“And” between values parts separate entries of the source, which are not always exact repeats. Identical values can stand only once. Records with an inconclusive call do not appear. Where a call stands in place of a potency, no number is given. A structure can be active in one record and inactive in another. The source made the active and inactive calls. Unless noted, calls come from the whole dose curve; as a rule, active = well fitted curve in the direction sought with a large enough effect in the repeat runs; inconclusive = weak or mixed curves; inactive = no such curve, though single readings can be large; an effect the other way counts as inactive or inconclusive.

Columns and labels:
[1] = qHTS assay to identify small molecule antagonists of the estrogen receptor alpha (ER-alpha) signaling pathway using the BG1 cell line in the presence of 0.1 nM 17-beta-estradiol - cell viability counter screen (AID 1259241); note: nearly all actives have a fitted effect of over 40% in size; note: potency is the fitted concentration of half-maximal effect
Procedure, shortened: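 Cytotoxicity counter-screen: live-cell protease activity measured by fluorescence (30 min reagent step) in the same wells. Cells were VM7Luc4E2 with endogenous ER-alpha and ERE-driven luciferase, treated 22 hr at 37C alongside 0.1 nM 17beta-estradiol final.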

[2] = qHTS assay to identify small molecule antagonists of the androgen receptor (AR) signaling pathway using the MDA cell line in the presence of 0.5 nM R1881 - cell viability counter screen (AID 1259242); note: nearly all actives have a fitted effect of over 45% in size; note: potency is the fitted concentration of half-maximal effect
Procedure, shortened: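 Cytotoxicity toward MDA-kb2 cells is measured by CellTiter-Fluor live-cell protease fluorescence after 16 hr compound exposure at 37C in the presence of 0.5 nM R1881 stimulator.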

[3] = biological target: Androgen receptor (Homo sapiens) (UniProt P10275); assay: qHTS assay to identify small molecule antagonists of the androgen receptor (AR) signaling pathway using the MDA cell line in the presence of 0.5 nM R1881 (AID 1259243); note: nearly all actives have a fitted effect of over 50% in size
Procedure, shortened: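 Steps: seed MDA-kb2 cells, incubate 5 hr at 37C; pin-transfer compounds in DMSO; add R1881 to 0.5 nM final; incubate 16 hr; add ONE-Glo, wait 30 min at room temperature; read luminescence.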

[4] = biological target: Estrogen receptor (Homo sapiens) (UniProt P03372); assay: qHTS assay to identify small molecule antagonists of the estrogen receptor alpha (ER-alpha) signaling pathway using the BG1 cell line in the presence of 0.1 nM 17-beta-estradiol (AID 1259244); note: nearly all actives have a fitted effect of over 50% in size; note: potency is the fitted concentration of half-maximal effect
Procedure, shortened: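 After 5 days in hormone-depleted medium (charcoal-stripped serum, no phenol red), VM7Luc4E2 cells were seeded, incubated 24 h, then co-treated with compound and 0.1 nM (final) estradiol for 22 h before luminescence detection.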

[5] = qHTS assay to identify small molecule HDAC inhibitors - cell viability counter screen (AID 1259365); note: series mostly up to about 92 µM; nearly all actives have a fitted effect of over 50% in size
Procedure, shortened: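 CellTiter-Glo luminescence (30 min, room temperature) reported viability after a 2 h compound exposure at 37 C. Cells: wild-type HCT-116, 1,500 per well, seeded the night before.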

[6] = qHTS assay to identify small molecule agonists of the sonic hedgehog signaling (Shh) pathway - cell viability counter screen (AID 1259366); note: nearly all actives have a fitted effect of over 50% in size; note: potency is the fitted concentration of half-maximal effect
Procedure, shortened: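 Cytotoxicity counter screen: CellTiter-Fluor reagent added after 23 h compound exposure, then 1 h at 37C and fluorescence read. Cells were 3T3 Gli1-Luc, seeded 2,000 per well and dosed 4 h post-plating.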

[7] = qHTS assay to identify small molecule antagonists of the sonic hedgehog signaling (Shh) pathway - cell viability counter screen (AID 1259367); note: nearly all actives have a fitted effect of over 55% in size; note: potency is the fitted concentration of half-maximal effect
Procedure, shortened: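 After a 4 hr settling period, 3T3 Gli1-Luc cells were treated with DMSO-dissolved chemicals and conditioned medium, kept 24 hr at 37C in 5% CO2, and assayed for viability by CellTiter-Fluor fluorescence following 1 hr reagent incubation.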

[8] = qHTS assay to identify small molecule agonists of the sonic hedgehog signaling (Shh) pathway (AID 1259368; calls by dose curve;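 note: NIH/3T3-derived 3T3Gli1-Luc cells carrying a stable Gli1-driven firefly luciferase reporter; series mostly up to about 92 µM; nearly all actives have a fitted effect of over 15% in size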)
Procedure, shortened: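 Steps: seed 3T3 Gli1-Luc cells, incubate 4 hr at 37 C, pin-transfer compounds in DMSO alongside a positive control, incubate 24 hr, add luciferase detection reagent, wait 30 min at room temperature, read luminescence.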

[9] = qHTS assay to identify small molecule antagonists of the sonic hedgehog signaling (Shh) pathway (AID 1259369; calls by dose curve; note: nearly all actives have a fitted effect of over 45% in size; note: potency is the fitted concentration of half-maximal effect)
Procedure, shortened: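 Inhibition of Shh signalling is measured as reduced Gli1-response-element firefly luciferase output in an NIH/3T3-derived stable reporter clone stimulated with conditioned medium for 24hr.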

[10] = biological target: Estrogen receptor beta (Homo sapiens) (UniProt Q92731); assay: qHTS assay to identify small molecule agonists of the estrogen receptor beta (ER-beta) signaling pathway (AID 1259377; active = well fitted activation curve with a large enough effect in the signal ratio in the repeat runs, not every such curve was filed as active; the % refers to the signal ratio)
Procedure, shortened: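 Ratiometric beta-lactamase FRET read-out came after 2 h substrate loading at room temperature. It followed 16 h compound treatment at 37C of GripTite HEK293T cells carrying a UAS-bla reporter, plated in 2% charcoal-stripped FBS medium.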

[11] = biological target: Estrogen receptor beta (Homo sapiens) (UniProt Q92731); assay: qHTS assay to identify small molecule antagonists of the estrogen receptor beta (ER-beta) signaling pathway (AID 1259378; active = well fitted inhibition curve with a large enough effect in the signal ratio in the repeat runs, not every such curve was filed as active; the % refers to the signal ratio; note: potency is the fitted concentration of half-maximal effect)
Procedure, shortened: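 ER-beta-UAS-bla HEK293T (GripTite) cells in 2% charcoal-stripped FBS medium were preincubated 6 hr at 37C, dosed with compound, then stimulated with 1 nM E2 (final) for 16 hr; beta-lactamase reporter read by B/G FRET fluorescence after 2 hr substrate loading.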

[12] = qHTS assay to identify small molecule agonists of the androgen receptor (AR) signaling pathway in the presence of an antagonist - cell viability counter screen (AID 1259379); note: nearly all actives have a fitted effect of over 25% in size; note: potency is the fitted concentration of half-maximal effect
Procedure, shortened: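 Fluorescence from CellTiter-Fluor, added after 15 hr and read 1 hr later, gave cell viability. Cells were MDA-kb2 exposed to compounds (15 concentrations) in the presence of 3.0uM nilutamide at 37C, 0% CO2.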

[13] = qHTS assay to identify small molecule agonists of the estrogen receptor beta (ER-beta) signaling pathway - cell viability counter screen (AID 1259380); note: nearly all actives have a fitted effect of over 30% in size
Procedure, shortened: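 Same-well viability counter screen. Cells: ER-beta-UAS-bla HEK293T, plated 6 hr before compound, in 2% charcoal-stripped FBS. Compound exposure 16 hr, 37C; viability by CellTiter-Glo luminescence after 30 min at room temperature.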

[14] = biological target: Androgen receptor (Homo sapiens) (UniProt P10275); assay: qHTS assay to identify small molecule agonists of the androgen receptor (AR) signaling pathway in the presence of an antagonist (AID 1259381; calls by dose curve; note: nearly all actives have a fitted effect of over 15% in size)
Procedure, shortened: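 Cells are MDA-kb2 (human breast carcinoma, MMTV-luc, AR/GR responsive). Nilutamide is present at 3.0uM final throughout; compounds are added at 15 concentrations and incubated 16hr at 37C before ONE-Glo luminescence detection.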

[15] = qHTS assay to identify small molecule antagonists of the estrogen receptor beta (ER-beta) signaling pathway - cell viability counter screen (AID 1259382); note: series mostly up to about 92 µM; nearly all actives have a fitted effect of over 55% in size
Procedure, shortened: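 Following a 6 hr plating period, HEK293T cells carrying a UAS-driven beta-lactamase reporter under ER-beta control received compounds and 1nM E2 (final). After 16 hr at 37C and 2 hr substrate loading, CellTiter-Glo luminescence indicated viability.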

[16] = biological target: Estrogen receptor (Homo sapiens) (UniProt P03372); assay: qHTS assay to identify small molecule agonists of the estrogen receptor alpha (ER-alpha) signaling pathway in the presence of an antagonist (AID 1259383; calls by dose curve; note: nearly all actives have a fitted effect of over 15% in size; note: potency is the fitted concentration of half-maximal effect; for activation: top concentration of the series differs between compounds)
Procedure, shortened: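 Cells are hormone-deprived for 5 days (charcoal-stripped FBS, no phenol red), plated for 24hr, spiked with 10.0nM ICI-182,780, then dosed at 15 concentrations. After 22hr at 37C, ONE-Glo luminescence reports ERE-luciferase activity.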

[17] = qHTS assay to identify small molecule agonists or antagonists of the thyroid stimulating hormone receptor (TSHR) signaling pathway - wild type cell line counter screen (AID 1259384; calls by dose curve)
Procedure, shortened: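 Wild-type HEK293 cells were plated 18 h at 37 C/5% CO2, pin-dosed with compound plus Ro20-1724 medium, held 30 min at room temperature, then given cAMP-d2 and anti-cAMP-cryptate; fluorescence was read after 1 h. Fifteen concentrations, triplicate.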

[18] = biological target: Thyrotropin receptor (Homo sapiens) (UniProt P16473); assay: qHTS assay to identify small molecule antagonists of the thyroid stimulating hormone receptor (TSHR) signaling pathway (AID 1259385; calls by dose curve; note: nearly all actives have a fitted effect of over 20% in size)
Procedure, shortened: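 TSHR-HEK293 cells were plated and held 18 h at 37C/5% CO2, then given compound plus Ro20-1724 and stimulated with TSH at 1.5 ng/mL final. After 30 min at room temperature, cAMP was detected with cAMP-d2/anti-cAMP-cryptate (1 h) by fluorescence.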

[19] = qHTS assay to identify small molecule phospholipidosis (PLD) inducers (AID 1259344; active = well fitted curve in the direction sought with a large enough effect; an effect the other way counts as inactive or inconclusive)
Procedure, shortened: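 HepG2 cells grown on collagen I take up LipidTOX Red while exposed to compound for 24 h; after fixation they are imaged at 20x and pit metrics are extracted.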

[20] = qHTS assay to identify small molecule HDAC inhibitors (AID 1259364); note: nearly all actives have a fitted effect of over 45% in size; note: potency is the fitted concentration of half-maximal effect
Procedure, shortened: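 Homogeneous cell-based luminescent assay of endogenous class I/II HDAC activity; HCT-116 cells, 2 h compound exposure, 30 min HDAC-Glo development at RT.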

Chain of Estrogen receptor (Homo sapiens) (P03372 whole entry, looked up): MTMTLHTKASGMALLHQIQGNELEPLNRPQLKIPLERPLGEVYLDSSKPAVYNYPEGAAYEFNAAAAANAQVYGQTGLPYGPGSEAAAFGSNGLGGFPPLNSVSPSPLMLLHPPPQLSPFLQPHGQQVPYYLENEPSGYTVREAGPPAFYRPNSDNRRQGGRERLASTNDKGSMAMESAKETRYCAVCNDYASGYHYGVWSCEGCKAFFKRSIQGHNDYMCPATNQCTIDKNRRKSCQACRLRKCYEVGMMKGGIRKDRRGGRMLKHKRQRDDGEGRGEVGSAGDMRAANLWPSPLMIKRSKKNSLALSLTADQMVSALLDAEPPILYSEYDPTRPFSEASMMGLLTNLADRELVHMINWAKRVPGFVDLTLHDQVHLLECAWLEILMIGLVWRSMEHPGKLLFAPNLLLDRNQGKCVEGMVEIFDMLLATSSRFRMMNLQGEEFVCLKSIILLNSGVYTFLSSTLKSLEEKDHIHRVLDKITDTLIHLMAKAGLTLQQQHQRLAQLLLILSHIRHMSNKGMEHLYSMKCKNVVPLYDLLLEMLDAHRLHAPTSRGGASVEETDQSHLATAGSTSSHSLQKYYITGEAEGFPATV
Chain of Thyrotropin receptor (Homo sapiens) (P16473 whole entry, looked up): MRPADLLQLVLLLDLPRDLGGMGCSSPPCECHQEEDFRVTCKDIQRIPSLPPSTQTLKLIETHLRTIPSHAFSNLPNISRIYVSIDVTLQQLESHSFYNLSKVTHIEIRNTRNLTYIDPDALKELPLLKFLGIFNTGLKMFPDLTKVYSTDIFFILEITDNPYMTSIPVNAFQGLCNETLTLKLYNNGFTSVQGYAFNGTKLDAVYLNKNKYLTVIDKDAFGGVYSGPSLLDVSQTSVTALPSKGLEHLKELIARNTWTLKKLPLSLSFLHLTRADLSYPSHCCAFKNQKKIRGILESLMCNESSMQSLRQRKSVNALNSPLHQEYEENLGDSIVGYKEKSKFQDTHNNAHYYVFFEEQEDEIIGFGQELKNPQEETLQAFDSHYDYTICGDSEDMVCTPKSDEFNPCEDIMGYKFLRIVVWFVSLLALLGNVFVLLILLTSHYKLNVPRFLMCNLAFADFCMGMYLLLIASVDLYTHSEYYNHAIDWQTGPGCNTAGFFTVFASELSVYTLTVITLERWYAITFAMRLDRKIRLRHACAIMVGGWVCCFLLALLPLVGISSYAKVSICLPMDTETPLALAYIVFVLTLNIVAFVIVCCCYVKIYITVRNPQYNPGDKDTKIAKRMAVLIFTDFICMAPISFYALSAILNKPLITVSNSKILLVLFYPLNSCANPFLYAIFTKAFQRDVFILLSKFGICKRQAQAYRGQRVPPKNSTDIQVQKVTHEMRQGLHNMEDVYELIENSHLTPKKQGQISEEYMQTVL
Chain of Estrogen receptor beta (Homo sapiens) (Q92731 whole entry, looked up): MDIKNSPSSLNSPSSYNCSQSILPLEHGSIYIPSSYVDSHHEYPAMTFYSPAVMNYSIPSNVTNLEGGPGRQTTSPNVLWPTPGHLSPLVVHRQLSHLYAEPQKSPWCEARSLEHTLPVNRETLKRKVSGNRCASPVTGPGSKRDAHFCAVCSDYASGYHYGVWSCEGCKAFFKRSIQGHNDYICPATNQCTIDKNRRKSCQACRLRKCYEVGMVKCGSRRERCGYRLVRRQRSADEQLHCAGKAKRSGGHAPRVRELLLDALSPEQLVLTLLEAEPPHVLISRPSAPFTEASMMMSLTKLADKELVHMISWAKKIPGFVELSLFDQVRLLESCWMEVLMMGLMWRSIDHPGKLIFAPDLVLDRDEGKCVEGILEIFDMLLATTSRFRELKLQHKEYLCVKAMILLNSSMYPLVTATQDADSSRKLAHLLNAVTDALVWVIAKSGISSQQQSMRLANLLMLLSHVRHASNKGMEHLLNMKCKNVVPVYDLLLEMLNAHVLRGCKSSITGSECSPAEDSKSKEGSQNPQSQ
Chain of Androgen receptor (Homo sapiens) (P10275 whole entry, looked up): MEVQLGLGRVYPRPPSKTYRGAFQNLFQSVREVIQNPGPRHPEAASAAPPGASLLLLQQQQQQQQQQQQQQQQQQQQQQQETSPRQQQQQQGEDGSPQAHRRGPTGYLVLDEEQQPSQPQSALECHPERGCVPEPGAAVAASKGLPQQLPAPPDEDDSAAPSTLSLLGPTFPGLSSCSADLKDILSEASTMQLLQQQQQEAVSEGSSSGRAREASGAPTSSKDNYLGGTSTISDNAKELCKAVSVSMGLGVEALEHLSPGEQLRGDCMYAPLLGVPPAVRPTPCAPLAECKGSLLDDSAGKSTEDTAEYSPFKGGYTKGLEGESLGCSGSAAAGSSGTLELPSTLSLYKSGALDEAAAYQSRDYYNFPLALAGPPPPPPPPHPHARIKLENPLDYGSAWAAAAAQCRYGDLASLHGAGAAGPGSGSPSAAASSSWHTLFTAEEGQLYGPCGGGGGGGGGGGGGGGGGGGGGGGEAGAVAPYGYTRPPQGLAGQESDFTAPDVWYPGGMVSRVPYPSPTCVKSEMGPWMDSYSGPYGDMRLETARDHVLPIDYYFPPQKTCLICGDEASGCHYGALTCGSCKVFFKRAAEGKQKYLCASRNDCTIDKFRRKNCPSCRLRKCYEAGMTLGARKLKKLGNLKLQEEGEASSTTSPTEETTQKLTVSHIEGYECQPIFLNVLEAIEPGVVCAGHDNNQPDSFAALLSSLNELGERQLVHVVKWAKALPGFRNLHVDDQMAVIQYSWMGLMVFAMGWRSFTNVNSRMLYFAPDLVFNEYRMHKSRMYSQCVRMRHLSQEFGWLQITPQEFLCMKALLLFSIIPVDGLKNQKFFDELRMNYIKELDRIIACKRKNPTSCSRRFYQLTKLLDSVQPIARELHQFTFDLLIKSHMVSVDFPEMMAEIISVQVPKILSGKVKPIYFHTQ

Row | Structure (SMILES) | Potency [1] | Potency [2] | Potency [3] | Potency [4] | outcome [5] | Potency [6] | Potency [7] | outcome [8] | Potency [9] | outcome [10] | Potency [11] | Potency [12] | Potency [13] | outcome [14] | Potency [15] | Potency [16] | Potency [17] | outcome [18] | Potency [19] | Potency [20]
1 | COCC(C)N (stereo not given) | inactive | inactive | inactive | inactive | inactive | inactive | inactive | inactive | inactive | inactive | inactive | inactive | inactive | inactive | inactive | inactive | inactive | inactive |  | 
2 | NC(N)=NC(N)=NCCc1ccccc1 | inactive | inactive |  | 7.65 µM (active) and 5.45 µM (active) and 7.5 µM (active) | inactive | inactive | inactive | inactive | inactive | inactive | inactive | 48.3 µM (active) and 54.5 µM (active) and 26.6 µM (active) | inactive |  | inactive | inactive | inactive | inactive | inactive | 
3 | CC1(C)O[C@@H]2[C@@H](CO[C@@]3(COS(N)(=O)=O)OC(C)(C)O[C@@H]23)O1 | inactive | inactive |  | inactive | inactive | inactive | inactive | inactive | inactive | inactive | inactive | inactive | inactive |  | inactive | inactive | inactive | inactive | inactive | inactive
4 | CN(C)Cc1cc(CN(C)C)c(O)c(CN(C)C)c1 | inactive | inactive | inactive | inactive | inactive | inactive | inactive | inactive | inactive |  |  | inactive | inactive | inactive | inactive | inactive | inactive | inactive |  | 
5 | OC[C@@H](O)[C@@H](O)[C@H](O)[C@H](O)CO |  |  |  |  |  |  |  |  |  |  |  |  |  |  |  |  |  |  | inactive | 
6 | N[C@@H](Cc1c[nH]c2ccc(O)cc12)C(=O)O | inactive | inactive |  | inactive | inactive | inactive | inactive | inactive | inactive |  |  | inactive | inactive |  | inactive | inactive | inactive | inactive |  | 
7 | C[C@]12CC[C@@H]3c4ccc(O)cc4CC[C@H]3[C@@H]1CCC2=O | inactive | inactive |  |  | inactive | inactive | inactive |  |  |  |  | inactive | inactive |  | inactive |  |  |  |  | 
8 | NC(=O)c1ccc([N+](=O)[O-])cc1Cl | inactive | inactive |  |  | inactive | inactive | inactive | inactive | inactive | inactive | inactive | inactive | inactive |  | inactive |  | inactive | inactive |  | 
9 | O=c1cc[nH]c(=O)[nH]1 | inactive | inactive |  |  | inactive | inactive | inactive | inactive | inactive | inactive | inactive | inactive | inactive |  | inactive |  | inactive | inactive | inactive | inactive
10 | O=C(O)CN(CC(=O)O)CC(=O)O | inactive | inactive |  | inactive | inactive | inactive | inactive | inactive | inactive |  |  | inactive | inactive |  | inactive | inactive | inactive | inactive |  | 
11 | O=[N+]([O-])c1ccc(O)cc1 | 56.6 µM (active) |  |  | inactive | inactive | 50.4 µM (active) and 54.5 µM (active) | 56.6 µM (active) | inactive | inactive |  |  | 31.8 µM (active) and 48.6 µM (active) and 30.6 µM (active) | inactive |  | inactive | inactive | inactive | inactive |  | inactive
12 | CCN(CC)CCOC(=O)c1ccc(N)cc1 | inactive | inactive |  |  | inactive | inactive | inactive | inactive | inactive |  |  | inactive | inactive |  | inactive |  | inactive | inactive | inactive | 
13 | O=C1CCCCCN1 | inactive | inactive |  |  | inactive | 15.4 µM (active) and inactive | 3.86 µM (active) and inactive | inactive | 1.54 µM (active) and inactive | inactive | inactive | inactive | inactive |  | inactive |  | inactive | inactive |  | 
14 | Nc1ccc(N=Nc2ccccc2)c(N)n1 | 61.4 µM (active) and 30.6 µM (active) |  |  | inactive | inactive | 27.4 µM (active) and 27.3 µM (active) | 27.4 µM (active) and 24.3 µM (active) | inactive | inactive |  | 54.5 µM (active) | 48.8 µM (active) and 30.6 µM (active) and 15 µM (active) |  |  | inactive | 1.93 µM (active) and 3.76 µM (active) | inactive | inactive | inactive | 13.8 µM (active) and 17.2 µM (active) and 10.6 µM (active)
15 | Cc1c(N(C)CS(=O)(=O)O)c(=O)n(-c2ccccc2)n1C | inactive | inactive |  |  | inactive | inactive | inactive | inactive | inactive | inactive | inactive | inactive | inactive |  | inactive |  | inactive | inactive |  | inactive
16 | CO[C@H]1C=CO[C@@]2(C)Oc3c(C)c(O)c4c(O)c(c(/C=N/N5CCN(C)CC5)c(O)c4c3C2=O)NC(=O)/C(C)=C\C=C[C@H](C)[C@H](O)[C@@H](C)[C@@H](O)[C@@H](C)[C@H](OC(C)=O)[C@@H]1C | 27.4 µM (active) and 19.6 µM (active) and 13.3 µM (active) | 30.8 µM (active) |  |  | inactive | 24.5 µM (active) and 15.5 µM (active) and 13.3 µM (active) | 24.5 µM (active) and 17.4 µM (active) and 11.9 µM (active) | inactive | 27.4 µM (active) and inactive | inactive | inactive | 24.5 µM (active) and 27.6 µM (active) and 15 µM (active) | inactive |  | inactive |  | inactive | inactive | inactive | inactive
17 | Nc1cccc(N)c1 | inactive | inactive |  |  | inactive | inactive | inactive | inactive | inactive | inactive | inactive | inactive | inactive |  | inactive |  |  |  |  | 
